{
  "source": "the supplement of paper PMC11417369",
  "note": "± gives the standard deviation of the averaged measurements. Over roughly 25,000 sequences, “ln(normalized median fluorescence intensity)” has its median near 8.6; the highest 2% begin near 10. Only a selection was taken, and the highest values are over-represented in it overall.",
  "data": [
    {"system": "PfAP2-EXP AP2 domain (GST-tagged)", "test": "gcPBM binding intensity (ln(normalized median fluorescence intensity)); higher = stronger DNA binding", "method_in_brief": "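Binding of GST-tagged P. falciparum DNA-binding domains, expressed in E. coli and used at about 25 μg on average, was carried out for 1 h in 1× PBS containing 1% milk, 0.2 mg/ml BSA, 0.5% salmon testes DNA and 0.03% Triton X-100. The target was an Agilent 4 × 180k array of primer-extended double-stranded 36-bp intergenic genomic probes plus negative controls, read with Alexa488 anti-GST antibody at 488 nm. Binding intensity is the highest Masliner-normalised natural-log median intensity across replicate spots of either probe orientation.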", "values": [
      {"sequence": "ATATACACATTAATAACACACAATATGATAACAAAT [CACACA_site7670]", "gcPBM binding intensity (ln)": "8.79 ± 0.33"},
      {"sequence": "TATTATATGTATTGCACACCTTCAACAACTACTTCT [CACACA_site655]", "gcPBM binding intensity (ln)": "9.03 ± 0.14"},
      {"sequence": "GTTTATATTAAACAAACACACACATATATATATATA [CACACA_site8749]", "gcPBM binding intensity (ln)": "10.2 ± 0.26"},
      {"sequence": "TATATATATACTTAATGTACATATATATATATATAT [XGTACX_site3102]", "gcPBM binding intensity (ln)": "10.3 ± 0.2"},
      {"sequence": "TACATACACGGACACACACACATATATATATATATA [CACACA_site5883]", "gcPBM binding intensity (ln)": "10.2 ± 0.36"},
      {"sequence": "TTCCCCCCCAGACACACACACACATACATACCACAT [CACACA_site2305]", "gcPBM binding intensity (ln)": "10.5 ± 0.24"},
      {"sequence": "TGTTATATGTTCAAATGTACAAATCATATACATGTT [XGTACX_site3192]", "gcPBM binding intensity (ln)": "8.45 ± 0.38"},
      {"sequence": "AATATATACATACATACATGCATACATATATATAAC [TGCATGCA_site371]", "gcPBM binding intensity (ln)": "8.73 ± 0.23"},
      {"sequence": "CATACATATATTATTGCACACATATAAAATACCCCC [CACACA_site9292]", "gcPBM binding intensity (ln)": "10.2 ± 0.33"},
      {"sequence": "ATCTTTTCATATTGCTGTACAAATTATTTTCATTCG [XGTACX_site492]", "gcPBM binding intensity (ln)": "9.05 ± 0.45"},
      {"sequence": "ATTGTGTTAATAAAATGTACATTTTCTCTACTTTAA [XGTACX_site1199]", "gcPBM binding intensity (ln)": "8.8 ± 0.35"},
      {"sequence": "TTTGCCATATGACACACACACATGTAAACCCCCTTT [CACACA_site6873]", "gcPBM binding intensity (ln)": "9.41 ± 0.45"},
      {"sequence": "ACTTTACAATATATATGTACATATTAATAAACATAT [XGTACX_site3689]", "gcPBM binding intensity (ln)": "8.74 ± 0.42"},
      {"sequence": "CGCAAAACAATGATACGTACATATATATATATATAT [XGTACX_site5883]", "gcPBM binding intensity (ln)": "10.3 ± 0.33"},
      {"sequence": "TTTTATACATAAATGTGTACGTATATATAATGAATT [XGTACX_site2762]", "gcPBM binding intensity (ln)": "8.59 ± 0.32"},
      {"sequence": "ATTTAAAAAATATATTGTACATATTTTATTATGTTT [XGTACX_site2984]", "gcPBM binding intensity (ln)": "8.29 ± 0.35"},
      {"sequence": "CATATTCCCCCCCACACACACACACGCATACATACC [CACACA_site7148]", "gcPBM binding intensity (ln)": "11.1 ± 0.19"},
      {"sequence": "ATTATATATACATATACACACATACGTACATACATA [CACACA_site9194]", "gcPBM binding intensity (ln)": "8.8 ± 0.4"},
      {"sequence": "ATGCATATAATTATATGTACATATAAGAAATATATA [XGTACX_site517]", "gcPBM binding intensity (ln)": "8.71 ± 0.37"},
      {"sequence": "TTGTATTTTTAAATGACACACACATATATATATATA [CACACA_site8481]", "gcPBM binding intensity (ln)": "10.1 ± 0.38"},
      {"sequence": "TTTTTTTTTTGATGCACACACCTGAACGAGTTAATA [CACACA_site4329]", "gcPBM binding intensity (ln)": "8.83 ± 0.37"},
      {"sequence": "GAAAAAAAAAAAAATACACACAAATTGGTATAGAAT [CACACA_site380]", "gcPBM binding intensity (ln)": "8.53 ± 0.47"},
      {"sequence": "GACATAGTATTAAGTTGTACATATATAAAAATAAAT [XGTACX_site1583]", "gcPBM binding intensity (ln)": "8.65 ± 0.32"},
      {"sequence": "ACTATAAATATATACACATGCGCACACACAAGTGGG [TGCATGCA_site432]", "gcPBM binding intensity (ln)": "8.77 ± 0.39"},
      {"sequence": "TTTTGTGATCTTACCACCTTTCATAATATTAATAAA [GTGCAC_negctrl_site360]", "gcPBM binding intensity (ln)": "8.61 ± 0.31"},
      {"sequence": "AAACGATCTCGATGTTGTACACATTTATATAGAAAC [XGTACX_site4373]", "gcPBM binding intensity (ln)": "8.86 ± 0.4"},
      {"sequence": "TTGTAATTCATTCAAATATAAAATAAATAAATATGA [CACACA_negctrl_site349]", "gcPBM binding intensity (ln)": "8.28 ± 0.34"},
      {"sequence": "AATATGATATATATATGTACATATATATAATATAAT [XGTACX_site3072]", "gcPBM binding intensity (ln)": "8.52 ± 0.41"},
      {"sequence": "CGTATTATTATATAAACACACAAGGGGGCATGTATA [CACACA_site745]", "gcPBM binding intensity (ln)": "9.83 ± 0.042"},
      {"sequence": "TATATACGCAAACACACACACACATACACCCACATA [CACACA_site1724]", "gcPBM binding intensity (ln)": "8.59 ± 0.44"},
      {"sequence": "ATATTGGAGCACAACACACACAAGTATATATATGGA [CACACA_site1546]", "gcPBM binding intensity (ln)": "8.8 ± 0.47"},
      {"sequence": "AAATGAATTATATAATATATATAAATAAATAAATAA [CACACA_negctrl_site359]", "gcPBM binding intensity (ln)": "8.46 ± 0.18"},
      {"sequence": "TTTTTTTTTTTTTTTTATTTATATATATATATATAT [CACACA_negctrl_site582]", "gcPBM binding intensity (ln)": "9.98 ± 0.23"},
      {"sequence": "AAAATGAAATATGTTATATATATATATATATATATA [CACACA_negctrl_site1752]", "gcPBM binding intensity (ln)": "9.9 ± 0.4"},
      {"sequence": "ATATATATATATATATGTACATATTGTATCTTATAC [XGTACX_site5466]", "gcPBM binding intensity (ln)": "10.2 ± 0.4"},
      {"sequence": "TACAATTCGTAATACACACACATATATATATATATT [CACACA_site3751]", "gcPBM binding intensity (ln)": "8.62 ± 0.36"},
      {"sequence": "ATACAATGATATATACATATATATATATATATATAT [TGCATGCA_negctrl_site359]", "gcPBM binding intensity (ln)": "10.2 ± 0.49"},
      {"sequence": "TTATCATTTTAAATCACACACATATATAAATATGTA [CACACA_site7359]", "gcPBM binding intensity (ln)": "8.28 ± 0.35"},
      {"sequence": "AAACATAAGGGACACACACACATATATATATATATA [CACACA_site5920]", "gcPBM binding intensity (ln)": "10.3 ± 0.16"},
      {"sequence": "AGAGGCCAGCTTTCTCTTCTAAACATGTACAAAAAT [GTGCAC_negctrl_site98]", "gcPBM binding intensity (ln)": "8.63 ± 0.49"},
      {"sequence": "TTCAAATATAAATACACACACATAGCTACAAAATAA [CACACA_site4172]", "gcPBM binding intensity (ln)": "8.95 ± 0.42"},
      {"sequence": "GAATATTAAACAAACACACACACATATATATATATA [CACACA_site3382]", "gcPBM binding intensity (ln)": "10.1 ± 0.32"},
      {"sequence": "TATATATATATATGTTGTACATATTTAAATGTTTAT [XGTACX_site5437]", "gcPBM binding intensity (ln)": "10.2 ± 0.2"},
      {"sequence": "TACAGACATACATACACACATACATACAGACATACA [CACACA_site1941]", "gcPBM binding intensity (ln)": "8.66 ± 0.26"},
      {"sequence": "AAAAAAAAAAAAAAGACACACATATATATATATATA [CACACA_site633]", "gcPBM binding intensity (ln)": "10 ± 0.31"},
      {"sequence": "AGAAGGATATTATGAAGTACACATATTGTATATGGT [XGTACX_site7503]", "gcPBM binding intensity (ln)": "8.47 ± 0.35"},
      {"sequence": "TACGAAATCATATGTACACACACATATATATATATA [CACACA_site5216]", "gcPBM binding intensity (ln)": "10.1 ± 0.39"},
      {"sequence": "TGAATAATATACATACGTACATACATATATATAATA [XGTACX_site1302]", "gcPBM binding intensity (ln)": "8.32 ± 0.3"},
      {"sequence": "TAAATAAAAAAACACACACACATATATATATATATA [CACACA_site2269]", "gcPBM binding intensity (ln)": "10.2 ± 0.25"},
      {"sequence": "GTATAATAAATGATAGCACACATATGTACTTATATA [CACACA_site8188]", "gcPBM binding intensity (ln)": "8.57 ± 0.25"},
      {"sequence": "AATATTTATTTTATATGTACATAATTTATTTTTAAT [XGTACX_site776]", "gcPBM binding intensity (ln)": "8.63 ± 0.32"},
      {"sequence": "CAACGATACAAAAAAGGTACACATATATATATATAT [XGTACX_site8688]", "gcPBM binding intensity (ln)": "10.2 ± 0.47"},
      {"sequence": "TTCAAAATATATATTTGTACATATAGGATCTTTTTC [XGTACX_site4500]", "gcPBM binding intensity (ln)": "8.41 ± 0.45"},
      {"sequence": "ATATATATATATATATGTACATAATTAATAGCATAT [XGTACX_site1428]", "gcPBM binding intensity (ln)": "10.2 ± 0.36"},
      {"sequence": "TAGTTGTGAGTTACATGTACATGTATTTATTTTTTA [XGTACX_site7088]", "gcPBM binding intensity (ln)": "8.88 ± 0.47"},
      {"sequence": "ATTTAAAATGGTTATACACACATAAAAGGGGAAATG [CACACA_site2649]", "gcPBM binding intensity (ln)": "8.95 ± 0.57"},
      {"sequence": "TTTTTTTTTAAAACATAATAAAAAATAAAACAACCT [GTGCAC_negctrl_site92]", "gcPBM binding intensity (ln)": "8.77 ± 0.28"},
      {"sequence": "TAATTTTTTTTAATAACACACATATATATATATATA [CACACA_site813]", "gcPBM binding intensity (ln)": "10.47 ± 0.042"},
      {"sequence": "AAATATAATAACGAACGTACTTATTATAATTTGTAA [XGTACX_site2342]", "gcPBM binding intensity (ln)": "8.32 ± 0.25"}
    ]}
  ]
}
